In PubChem BioAssay AID588497 (NMMLSC, 2011):
About 780 (0.22%) of roughly 360,000 compounds were called active. Inconclusive results (about 4%) are left out. The sample as a whole holds a higher share of actives than the screen did. A number with no mark means an inactive call. Rule as the data show it: active = inhibition above about 35% (passing the limit was not always enough); inconclusive = no clear call, values can overlap the other calls.

Tested on: Botulinum neurotoxin type F light chain protease (Clostridium botulinum)
Assay: BoNT/F light chain protease inhibitors, primary screen, biochemical, flow cytometry, MLPCN library (AID 588497); also: plate controls were buffer without enzyme for full effect and enzyme alone for no effect
Settings: Multiplex microsphere protease cleavage assay, at 10 µM, active compounds read high

Structure (SMILES)	inhibition
O=S(=O)(NC1CCCCC1N1CCCCC1)c1ccc(Cl)cc1 (configuration not stated)	24.7%
CC(=O)Nc1cccc(-c2cc(NC=O)c3ncc(-c4ccc(F)c(Cl)c4)n3c2)c1	-9.5%
CSCCC(c1nnnn1Cc1ccccc1)N1CCN(C/C=C/c2ccccc2)CC1 (configuration not stated)	-9.9%
CCCc1c(-c2ccccc2F)ncn1Cc1ccccc1OC	-10.4%
CC1(Oc2ccccc2-c2ccno2)CCN(Cc2ccc(-c3ccccc3)o2)C1 (configuration not stated)	-11.5%
CC(C)Cc1ccc(-c2cc3nc(NCc4cccc(Cl)c4)ccn3n2)cc1	-1.6%
CN(Cc1ccccc1F)c1cc2c(c3c1ccn3C)C1CCC2O1 (configuration not stated)	3.2%
COc1ccc(-n2c(-c3ccc(Cl)cc3)n[nH]c2=S)c(OC)c1	-4.7%
CC(C)N(CC#CCC1(O)c2ccccc2-c2ccccc21)C(C)C	37.1% (active)
CC(C)Cc1nnc(NC(=O)CCNC(=O)c2ccccc2Cl)s1	-5.1%
CC1CCc2c(sc3nc4n(c(=O)c23)CCS4)C1 (configuration not stated)	43.2% (active)
COc1ccc(/C=N/N(C)C2=NS(=O)(=O)c3ccccc32)cc1OC	-14.8%
Cn1c(=O)c2c(nc(NCc3ccccc3)n2CC(N)=O)n(C)c1=O	-8.9%
COc1ccc(CC(N)c2csc(NC(=O)Cc3ccccc3)n2)cc1 (configuration not stated)	-9.3%
CCCCN(C=O)c1c(CC)nc2c(OCCC3CCCCC3)cccn12	-1.8%
CN(C)c1ccc(C=C2C(=O)OC3(CCCC3)OC2=O)cc1	6.6%
C=C1C(=O)[C@]23C[C@H]1CCC2[C@@]1(C)C(C[C@@H]3O)[C@](C)(C(=O)O)CC[C@@H]1O (some centres not stated)	6.7%
Cc1nn(C)c(C)c1Sc1ccccc1N	-4.3%
CC(O)c1nc2c(c(=O)n(C)c(=O)n2C)n1C (configuration not stated)	7.6%
Cc1cc(O)c(Sc2ccccc2)c(=O)o1	-0.7%
COc1ccc(-c2cc3nc(NCCOc4ccccc4)ccn3n2)cc1	-7%
Cc1ccc(C(=O)COc2cccc(NC(=O)c3ccco3)c2)cc1	44.6% (active)
CCCCCCCCN1C(=O)[C@H](CC(=O)NCc2cccc3ccccc23)C[C@@]2(C(=O)OC)CCCCC=C12	-5.2%

Structure (SMILES)	inhibition
CCOc1ccc(/C=C(/C#N)c2nnc(N3CCOCC3)n2-c2ccccc2)cc1OC	-9.5%
COc1cccc(NC(=O)N2C3CCCC2CC(NC(C)=O)C3)c1 (configuration not stated)	28.5%
C=CCOCCN(C)C1=NS(=O)(=O)c2ccccc21	-7.4%
COc1ccc(Br)c(Cn2c(C)c(C(=O)NCc3cccs3)sc2=O)c1	3.6%
COc1ccccc1CNC(=O)c1cc(-c2cc(Cl)ccc2C)n[nH]1	-6.5%
CN(C)C1CN(Cc2cn(Cc3ccccc3)nn2)S(=O)(=O)C1 (configuration not stated)	-1.7%
CC1CN(Cc2ccccc2)C(=S)NC1=O (configuration not stated)	0.1%
Fc1cccc(Cc2c(-c3cccc(Cl)c3)nc3ccc(Br)cn23)c1	12.2%
COC(=O)CN(c1nc(C)c(Cl)c(OC)n1)S(=O)(=O)c1ccc(C)cc1	41.2% (active)
Cc1ccc(Cc2c(-c3ccc(Cl)cc3)nc3c4ccccc4ccn23)cc1	-5.5%
CC(=O)c1cccc(-c2cnc3c(NC=O)cc(-c4ccccc4Oc4ccccc4)cn23)c1	-5.9%
Cc1c(NC(=O)c2cccnc2)c(=O)n(-c2ccccc2)n1C	58.9% (active)
CCCCc1c(-c2ccc(Br)cc2)ncn1CCc1ccccc1OC	-3.2%
COC(=O)CNc1nc(Cl)nc(N2CCC(C)CC2)n1	-7.3%
Cc1cc(-n2nc(C)cc2C)n2ncc(-c3ccccc3)c2n1	5.4%
O=S1(=O)N=C(N(CCO)/N=C/c2ccccc2F)c2ccccc21	74.7% (active)
Cc1cc(Cl)ccc1-c1nc(NCCN(C)C)nc2ccsc12	-4.9%
CCOCCn1c(C(C)C)nc2ccccc21	2.9%
COc1cccc(CNc2nc(NCc3ccccc3OC)nc3ccsc23)c1	-10.7%
COc1nc(NC2CCCCC2)nc(N2CCCCCC2)n1	8.2%
Cn1c(Nc2ccccc2)cc(=O)n(C)c1=O	35.2% (active)
CC(=O)c1ccc(-c2cnc3c(NC=O)cc(-c4cccc(NS(C)(=O)=O)c4)cn23)cc1	3%
Cc1nc2c(OCc3cccc(Cl)c3)cccn2c1N(C)CC1CC1	-6.3%

Structure (SMILES)	inhibition
C=CCN(CC=C)S(=O)(=O)c1ccc(C(=O)Nc2nc3c(s2)CCc2ccccc2-3)cc1	-8.2%
Cc1cc(C)c(S(=O)(=O)NN=C2c3ccccc3[C@H]3Cc4csc[n+]4[C@@H]23)c(C)c1	-7.5%
CCOc1ccc(CNC(=O)C2CCCN(c3nnc(C)c4c(C)n(-c5ccccc5)nc34)C2)cc1 (configuration not stated)	10.7%
Cc1ccc2nc(-c3ccccc3)c(CC3CCCCC3)n2c1	-7.4%
O=C(Nc1ccc(-c2nnc(-c3ccccc3)o2)cc1)C1CCCO1 (configuration not stated)	-1.7%
CCOc1ccc(NC(=O)CC2NCCNC2=O)cc1 (configuration not stated)	-3.7%
CC(C)C[C@H]1CNC(=S)N1C[C@H]1CCCN1C[C@H](Cc1ccc(O)cc1)N1C[C@H](Cc2ccc(O)cc2)N(CC2CCCCC2)C1=S	-11%
COc1cc(/C=C/C(=O)N2c3ccccc3Sc3ccc(C(F)(F)F)cc32)cc(OC)c1OC	-24.7%
CCOC(=O)[C@]12CCC=C1N(Cc1ccco1)C(=O)[C@H](CC(=O)NCc1cccc(C(F)(F)F)c1)C2	-2.2%
Fc1cccc(Cc2c(-c3ccc(Cl)cc3)nc3ccc(Cl)cn23)c1	-6%
CC1=C(C(=O)N(C(C)C)C(C)C)CC(CC(=O)NCC2CCCCC2)C(=O)N1Cc1ccccc1 (configuration not stated)	-6.1%
c1ccc2c(c1)CCc1snnc1-2	40.3% (active)
C/C(=N\NC(=O)c1ccccc1F)c1ccccn1	-0.7%
COc1ccc(-c2ccc(C(=O)NCCN3CCOCC3)c3occc23)c(C)c1	-4.4%
CN1CCN(c2ccc(NC(=O)c3ccccc3)cc2)CC1	38.8% (active)
Cc1ccc(Cc2c(-c3ccco3)nc3ccc(Cl)cn23)cc1	-6%
COc1ccc(-c2coc3c(C(=O)NC(C)C)cccc23)c(C)c1	-5.4%
COc1ccccc1CNC(=O)[C@@H]1CCCN1C(=O)[C@@H]1Cc2ccccc2CN1C(=O)OC(C)(C)C	-3.1%
O=C(Nc1nnc(C2CC2)s1)c1ccccn1	-19.8%
COc1cc(/C=C2\SC(=S)N(Nc3ncc(C(F)(F)F)cc3Cl)C2=O)cc(OC)c1OC	43.1% (active)
COc1ccc(/C=C/C(=O)c2c(O)cc(OC)cc2OC)cc1	-3.2%
CCC(C)(C(=O)NC1CCCCC1)N(C)C(=O)c1ccc2c(c1)OCO2 (configuration not stated)	4%
CCCN1C2CCCC1CC(NC(=O)c1cccc(OC)c1)C2 (configuration not stated)	34.7% (active)

Structure (SMILES)	inhibition
Cc1c(NC(=O)c2c([N+](=O)[O-])cnn2C)c(=O)n(-c2ccccc2)n1C	-13.3%
CCOc1nnc(C)c2c(C)n(-c3cccc(Cl)c3)nc12	46.5% (active)
O=C(NC(c1ccc(Cl)cc1)c1cnccn1)C1CCN(Cc2ccc(Cl)cc2)CC1 (configuration not stated)	-2.2%
Clc1cccc(Cc2c(-c3cccc(Cl)c3)nc3ccc(Cl)cn23)c1	-3.7%
OC(c1ccc(Cl)c(F)c1)c1ncc(-c2ccccc2Cl)[nH]1 (configuration not stated)	-8.1%
CC(C)Cc1nnc(NC(=O)CCC(=O)Nc2ccc3cn[nH]c3c2)s1	43.7% (active)
COc1cc(F)ccc1-c1cc(C(=O)NCC2CCCCC2)[nH]n1	-7.3%
COC(=O)[C@]12CCCCC=C1N(CCC1=CCCCC1)C(=O)[C@H](CC(=O)NCC1CCCCC1)C2	5.5%
C=CCn1c(SCc2c(C)noc2C)nc2sc3c(c2c1=O)CCC(C)C3 (configuration not stated)	-1.6%
COC(=O)[C@@]1(Sc2ccc(C)cc2)CC(=O)N(c2cccc(SC)c2)[C@@H]1c1ccccc1	4.9%
CN(C(=O)c1ccccn1)c1nnc(-c2ccccn2)s1	40.4% (active)
Cc1cc(=O)n(C)c(=O)n1CCCNc1ccccc1	6.9%
NCCCNC(=S)NCCCN(Cc1ccc(Cl)cc1)c1ccc(Br)cn1	-47.9%
Cc1cc(O)c(C(=O)/C=C/c2c(F)c(F)c(F)c(F)c2F)c(=O)o1	39.9% (active)
OC[C@@H]1CN(Cc2ccc(-c3ccccc3)cc2)C[C@H](n2cnc3c(NC4CCCC4)ncnc32)O1	-4.6%
CCc1ccc(OC2(C)CCN(CCOc3ccc(C)cc3)C2)cc1 (configuration not stated)	-9.6%
Cc1cc(Br)cn2c(Cc3cccc(F)c3)c(-c3cccc(Br)c3)nc12	5.5%
COc1ccccc1-n1c(-c2cc(-c3ccco3)[nH]n2)n[nH]c1=S	40.9% (active)
COc1ccccc1NC(=O)C1CCCN(c2cc(C)nc3ncnn23)C1 (configuration not stated)	4.8%
CN(C(=O)C1CCOC1)c1nnc(-c2cccnc2)s1 (configuration not stated)	6.9%
COC(=O)C[n+]1cccc2ccccc21	10%
NC(Cc1ccccc1)c1csc(Nc2cc(Oc3ccccc3)ncn2)n1 (configuration not stated)	-21.7%
COc1cc2cc(CN(CCN3CCCC3)C(=O)Nc3ccccc3Cl)c(=O)[nH]c2cc1OC	56.9% (active)
